Compound activity deposited in PubChem by Broad Institute.
PAX8 reporter: PAX8 transcriptional activity inhibition; RMG-I TPO-luciferase reporter, SteadyGlo, 24 h; inhibition, % at 12.6 µM; 360,000 tested, 1.2% active; AID 652154;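 active = mean replicate inhibition at least 60% with every replicate also reaching 60%; inconclusive = only one of the two criteria is met; inactive = mean below 60% and not all replicates reaching 60%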;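 note: luciferase light reporting Pax8 driven TPO promoter activity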
F508del corr: CFTR F508del correction in bronchial cells; CFBE cells, YFP halide quenching; stimulated with forskolin plus potentiator P3; % fluorescence drop versus neutral controls; activity (quench increase), % at 7.58 µM; 350,000 tested, 0.36% active;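 active = mean added fluorescence quench of at least 8% versus neutral control, with both replicates also reaching 8%; inconclusive = only one of the mean or replicate conditions met; inactive = mean below 8% and not both replicates reaching 8%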;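 note: cells transiently co-express mutant CFTR-F508del with the halide-sensitive YFP; corrector assay measuring rescue of mutant channel to the surface after 24 h compound exposure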
PGC1a acetyl inh: lowers PGC1a acetylation signal in U2OS cells; inhibition, % at 15.6 µM; 350,000 tested, 0.17% active; AID 651687; AlphaScreen anti-acetyl-lysine; with virally co-expressed GCN5 acetyltransferase;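 active = every replicate shows inhibition of at least 40%; inconclusive = mean inhibition at least 40% but some replicate below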
EWS-Fli inh: EWS/Fli transcriptional activity inhibition; A673 NR0B1-luciferase reporter, viability-normalised; inhibition, % at 12.6 µM; 350,000 tested, 0.67% active;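 active = mean inhibition of at least 50% after viability correction, with every replicate also passing that limit; inconclusive = mean reaches 50% but only one of two replicates passes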;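 note: firefly luciferase signal divided by Alamar Blue viability fluorescence both relative to DMSO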
Env fusion inh: HIV envelope-mediated fusion inhibition; HeLa-JRFL Env/CEM21 cell fusion, luciferase; inhibition, % at 12.3 µM; 360,000 tested, 1.1% active; AID 651610;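 active = mean replicate inhibition score of at least 50 and every replicate individually at or above 50; inconclusive = only one of the two criteria met; inactive = mean below 50 and not all replicates reaching 50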
GSIS activator: GLuc luminescence reporter in INS-1E cells, primary screen for activators of glucose-dependent secretion of insulin; activation, % at 16.6 µM; 370,000 tested, 0.61% active; AID 743287; INS-1E GLuc reporter insulin secretion, 2-3 h;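 active = lowest replicate activation of at least 40%, so every replicate reaches that level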
A number is an active result; i = inactive; ? = inconclusive; nt = no result given; ! = repeats disagree; [ ] = another dose, or the depositor's remark. This is a sample that favours compounds with a hit; in the whole collection about 2.7% have one here.

SMILES	PAX8 reporter	F508del corr	PGC1a acetyl inh	EWS-Fli inh	Env fusion inh	GSIS activator
Nc1nc2ccccc2n1Cc1ccc(Cl)c(Cl)c1	i	i	nt	i	?	i
Cc1ccc(NC(=O)O/N=C/c2c(C)nn(C(C)(C)C)c2C)cc1Cl	i	i	nt	76	i	i
Cc1ccc(OCCC(=O)NNC(=O)c2ccc(Br)cc2)cc1	i	8.6	nt	i	i	nt
O=C(NC(c1ccc(F)cc1)c1ccc2ccccc2n1)C1CCN(CCOc2ccc(Cl)cc2)CC1 (stereo unspecified)	i	i	i	i	77	i
N#C[C@H]1[C@@H](c2ccc(C#CC3CCCCC3)cc2)[C@H](CO)N1C(=O)Cc1ccccn1	i	i	i	i	i	i
N#Cc1cc(O)c(-n2nnc3ccccc32)cc1C#N	i	i	i	i	i	i
CC1(CCc2ccccc2)NC(=O)N(CC(=O)N2CCc3ccccc32)C1=O (stereo unspecified)	i	i	i	i	i	i
O=C(Nc1ccc2c(c1)CCC2)C1CCN(c2c3c(nc4ncnn24)CCC3)CC1	nt	nt	i	nt	96	i
O=[N+]([O-])c1ccc(-c2nc(NCC3CCCO3)c3ccccc3n2)cc1 (stereo unspecified)	i	i	nt	i	i	43.6
O=C(C[C@H]1C[C@@H]2c3cc(NS(=O)(=O)c4ccc(F)cc4)ccc3O[C@@H]2[C@@H](CO)O1)N1CCc2ccccc2C1	87.0	i	50.1	i	i	i
O=C(N/N=C\c1c(O)ccc2ccccc12)c1ccc(Cn2cccn2)o1	67.3	nt	i	nt	?	i
CC(=O)N(C)C[C@@H]1Oc2ccc(NS(C)(=O)=O)cc2C(=O)N(C)C[C@@H]1C	nt	nt	nt	nt	nt	i
COc1ccc(NC(=O)N(C)C[C@@H]2Oc3c(NC(=O)Nc4c(C)noc4C)cccc3C(=O)N([C@@H](C)CO)C[C@H]2C)cc1	nt	i	i	i	nt	i
CC(/C=N/n1c(-c2ccc(Cl)cc2)n[nH]c1=S)=C\c1ccco1	i	nt	i	i	i	nt
CC(C)C(Cl)=NOC(=O)Nc1ccc(S(N)(=O)=O)cc1	i	i	i	i	i	126
C[C@H](CO)N1C[C@H](C)[C@H](CN(C)C(=O)Nc2cccc3ccccc23)Oc2c(NS(=O)(=O)c3ccccc3)cccc2C1=O	i	i	i	i	i	i
COc1ccc(CCC(=O)Nc2ncc(C)s2)cc1OC	i	i	nt	i	i	i
CCCCS(=O)(=O)N1CCN(C(=O)C(=O)c2cccc(C(F)(F)F)c2)CC1	i	i	nt	i	91	i
CSc1ccc(C(=O)C2CCCN(C(=O)c3ccc4c(c3)no[n+]4[O-])C2)cc1 (stereo unspecified)	i	i	i	i	i	42
C[C@@H]1CN([C@@H](C)CO)C(=O)Cc2cc(NC(=O)Nc3ccc(F)cc3)ccc2O[C@@H]1CN(C)C(=O)Nc1ccccc1	i	i	i	i	nt	i
CCCCOC(=O)NC1CCc2cc(OC)c(OC)c(OC)c2-c2ccc(SC)c(=O)cc21 (stereo unspecified)	79	i	i	55	i	i
COc1ccc(C(=O)Nc2ccc3ncccc3c2)cc1	i	i	nt	58.0	i	i
COc1cc(NS(C)(=O)=O)ccc1Nc1c2ccccc2nc2ccccc12	70.6	i	nt	57.6	i	i
O=C1N[C@@H](Cc2c[nH]c3ccccc23)COC(=O)[C@@H](Cc2ccc(F)cc2)CC/C=C/C[C@@H]1CC(=O)N(CCO)Cc1ccccc1	75	i	nt	i	i	i
O=C(COc1ccc(Cl)cc1Cl)N1CCCN(C(=O)COc2ccc(Cl)cc2Cl)CC1	i	nt	i	nt	83	i
SMILES	PAX8 reporter	F508del corr	PGC1a acetyl inh	EWS-Fli inh	Env fusion inh	GSIS activator
COc1ccc(NC(=O)c2cc([N+](=O)[O-])ccc2O)cc1	100.2	i	i	72.8	83.2	i
CCNC(=O)C[C@H]1CC[C@H](NC(=O)C2CC2)[C@H](CO)O1	i	i	i	i	i	i
CCNc1ccc(C(=O)OCC)cc1NC(=O)c1cc(S(=O)(=O)N2CCOCC2)ccc1C	nt	nt	i	nt	62	nt
Oc1ccccc1-c1nc(NCC2CCCO2)c2ccccc2n1 (stereo unspecified)	nt	nt	nt	nt	i	nt
COc1ccc2c3c(n(C)c2c1)[C@H](CO)N(Cc1ccccc1OC)CC31CCN(CC2CCOCC2)CC1	nt	i	nt	i	i	i
COc1ccc(C(=O)/C=C2/C(=O)Nc3ccccc32)cc1OC	i	i	i	i	i	i
CC(=C/c1ccccc1)/C=N/NC(=O)c1nnn(-c2nonc2N)c1CN1CCC(C)CC1	i	i	nt	i	i	i
C[C@@H]1CCCCO[C@@H](CN(C)C(=O)NC2CCCCC2)[C@@H](C)CN([C@@H](C)CO)C(=O)c2cc(NC(=O)CCC(F)(F)F)ccc2O1	i	i	nt	i	?	i
O=C(NCc1cccnc1)Nc1cccc(Cl)c1Cl	nt	i	nt	nt	i	i
C=CCc1ccccc1Oc1cc(OC)nc(N)n1	i	i	nt	i	i	63
CO[C@H]1CN(C)C(=O)c2ccc(NC(=O)Nc3c(C)noc3C)cc2OC[C@@H](C)NC[C@@H]1C	i	i	i	i	i	i
CC(=O)c1nn(-c2ccccc2)cc1C(=O)c1ccc(C)cc1	i	i	i	i	i	nt
C[C@H](C(=O)N(C)C[C@@H]1OCc2ccccc2-c2ccccc2C(=O)N([C@H](C)CO)C[C@@H]1C)c1ccccc1	i	i	i	i	57[16.7 µM]	i
COc1ccccc1S(=O)(=O)N1C[C@@H]2N[C@H](C1)C2c1ccc(-c2ccccc2C)cc1 (stereo partly specified)	i	i	i	i	nt	i
C[C@@H]1CN([C@H](C)CO)S(=O)(=O)c2ccc(Br)cc2O[C@@H]1CN(C)Cc1ccc(-c2ccccc2)cc1	i	i	i	i	75.9	i
Cc1ccccc1OCC(=O)Nc1ccccc1-c1ccccc1NC(=O)COc1ccccc1C	i	nt	i	nt	64	i
Cc1ccn2c(NC3CCCCC3)c(-c3cccc(-c4cccc(Cl)c4)c3)nc2c1	i	i	i	i	70	i
O=C(c1ccccn1)N1C[C@@H]2[C@H](c3ccccc31)[C@@H](CO)N2C(=O)C1CCCCC1	i	i	i	i	nt	i
COCCCN(C(=O)C1CCCCC1)c1c(N)n(Cc2ccccc2)c(=O)[nH]c1=O	i	i	nt	i	nt	i
